# Screening results as filed in PubChem BioAssay.
# This is a sample that favours compounds with a hit; in the whole collection about 4.1% have one here.
# DAX1 inh-1 – blocks DAX1 repression of SF-1 activated StAR promoter. AID 652010. HEK293T StAR-luciferase reporter, SF-1/DAX-1 repression relief. inhibition, % at 6.8 µM. 370,000 tested, 1.1% active;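 active = inhibition above the mean over all tested compounds plus 3 SD, cut at about 3.6% in these data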;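 note: higher inhibition means more luminescence from relief of DAX-1 repression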
# hgDAF12 agonist – agonists of H. glycines DAF-12 nuclear receptor; HEK293 GAL4-hgDAF12 UAS-luciferase reporter, agonist luminescence; normalized to butyrate control; activation, % at 6.8 µM; 370,000 tested, 1.8% active; AID 687014;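 active = activation above a cutoff set at the mean of all screened compounds plus 3 SD, cut at about 10% in these data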
# ssDAF12 agonist – activators of S. stercoralis DAF-12 nuclear receptor. HEK293 ssDAF-12/GRIP1 lit1-tk-luc reporter, luminescence; % of 3 µM dafachronic acid response. activation, % at 6.8 µM. 370,000 tested, 1% active;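 active = activation above the mean over all tested compounds plus 3 SD, cut at about 0.9% in these data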
# DAX1 inh-2 – inhibitors of human orphan nuclear receptor DAX1 (NR0B1). HEK293 Gal4-DAX1 luciferase reporter, luminescence. AID 504766. inhibition, % at 6.75 µM. 340,000 tested, 0.99% active;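 active = inhibition above the mean over all tested compounds plus 3 SD, cut at about 4.2% in these data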;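 note: inhibition shows as a rise in luminescence from relieved DAX1 repression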
# Target sequence (P51843 207-470 limits assumed): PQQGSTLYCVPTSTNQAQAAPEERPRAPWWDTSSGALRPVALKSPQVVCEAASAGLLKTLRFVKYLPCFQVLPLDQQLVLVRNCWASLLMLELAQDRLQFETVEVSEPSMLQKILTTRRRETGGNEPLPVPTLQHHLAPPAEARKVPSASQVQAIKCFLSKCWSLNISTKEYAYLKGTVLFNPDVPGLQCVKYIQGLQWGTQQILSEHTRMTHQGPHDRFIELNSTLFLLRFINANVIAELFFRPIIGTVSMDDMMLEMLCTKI
# hcDAF-12 act – H. contortus DAF-12 activation, primary screen | 370,000 tested, 1.4% active | HEK293 hcDAF-12 lit1-tk-luc reporter, luminescence; 0% DMSO, 100% Δ7-dafachronic acid | activation, % at 6.8 µM | AID 652067;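 active = activation above the mean of all tested compounds plus 3 SD, cut at about 5.5% in these data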
# Numbers stand for hits; – = inactive; · = no result shown.
SMILES,DAX1 inh-1,hgDAF12 agonist,ssDAF12 agonist,DAX1 inh-2,hcDAF-12 act
O=C(NC1CCCCC1)N(Cc1cc2cc3c(cc2[nH]c1=O)OCCO3)C1CCCCC1,–,–,–,4.8,–
C=CCn1cccc(C(=O)Nc2ccc(N(C)C)cc2)c1=O,–,11,–,–,–
Cc1ccc(O)c(NC(=O)C2=CC(c3ccco3)=NS(=O)(=O)N2C)c1,–,–,–,–,–
CCCCNC(=S)N/N=C/c1sccc1C,–,11,–,–,–
O=C(NCCc1c[nH]c2ccccc12)OCc1cn(Cc2ccc(C(F)(F)F)cc2)nn1,–,–,–,·,–
CC(=O)Nc1ccc(S(=O)(=O)N2CCN(c3ncccn3)CC2)cc1,–,–,–,6.0,–
Cc1[nH]nc2c1C(c1ccccc1)N(Cc1ccccc1)C2=O (centres undefined),–,–,–,·,–
CC(C)C(=O)Oc1ccc(CO)cc1[C@H](CCN(C(C)C)C(C)C)c1ccccc1,–,–,–,·,–
COc1ccc(C(=O)NCCS(=O)(=O)N2CCCCCC2)cc1,–,–,–,–,–
O=C(Cn1c(-c2cncs2)nc2ccccc21)NCc1cccs1,–,–,–,·,–
CCOC(=O)C1(CC2CCCCO2)CCN(Cc2nc3ccccc3nc2C)CC1 (centres undefined),–,–,–,·,–
CCCN1CCN(CC(=O)Nc2nc3ccccc3s2)CC1,–,–,1.2,–,–
CCC(C)c1ccc(NC(=O)c2ccco2)cc1 (centres undefined),–,11,–,–,–
NC(=O)c1cc2ccc(O)cc2oc1=Nc1ccccc1,–,11.9,–,–,–
COc1ccc(-n2ncc(Cl)c(Cl)c2=O)cc1,–,–,–,·,–
CN(C)CC(=O)N[C@@H]1C[C@@H]2O[C@@H](CO)CC[C@@H]2O[C@@H]1CCc1ccc(C#Cc2ccccc2)cc1,–,–,–,·,–
O=C(Cn1cc([N+](=O)[O-])cn1)Nc1ccccn1,–,–,–,–,–
Cc1ccc(S(=O)(=O)N2CCCCC2)cc1NC(=O)Cc1c[nH]c2ccccc12,–,–,–,–,5.8
COc1ccc(CNC(=O)[C@H](C)NC(=O)C2CCN(C(=O)[C@@H](N)CCSC)CC2)cc1,–,–,–,4.4,–
CCc1ccc(OCC(=O)Nc2nnc(-c3ccco3)s2)cc1,4.4,–,–,–,–
CC(C)(C)Nc1nc(Cl)nc(NCCN2CCOCC2)n1,–,–,–,5.4,–
COc1ccc(N(C(=O)c2cccc([N+](=O)[O-])c2)S(=O)(=O)c2cccs2)cc1,–,–,–,5.1,–
N/C(=N\OC(=O)c1cccc(Br)c1)c1ccccc1,–,–,1.3,–,6.1
CCN(C[C@@H]1[C@@H](c2ccccc2)[C@H](CO)N1S(C)(=O)=O)C(=O)C1CCC1,–,–,–,·,–
COc1ccc(Nc2nc(C)c(-c3ccccc3)s2)cc1,–,–,–,–,6.2
SMILES,DAX1 inh-1,hgDAF12 agonist,ssDAF12 agonist,DAX1 inh-2,hcDAF-12 act
CN(C1CCCCC1)S(=O)(=O)c1ccc2c(c1)c(=O)c(C(=O)NCCN1CCCC1)cn2C,–,–,–,–,–
CC(=O)OCC(=O)NCC1CCN(C(=O)C(=O)c2cc3ccccc3o2)CC1,–,–,–,·,–
O=C(O)c1ccccc1SC1CC(=O)N(c2ccccc2)C1=O (centres undefined),–,–,–,–,6.0
CN1CCCN(C(=O)CN2C(=O)CC(C)(C)S(=O)(=O)c3ccccc32)CC1,–,–,–,·,–
COCCOC(=O)c1[nH]c2c(c1C)C(=O)C(C(=O)OC)C(C)C2 (centres undefined),–,10.5,–,–,–
Oc1[nH]c2ccccc2c1C=NCC1CCCO1 (centres undefined),–,–,–,–,6.5
Cc1ccc(Sc2ccc(CO)cc2[N+](=O)[O-])cc1,–,–,11,–,–
O=C(COC(=O)CSc1ccc(F)cc1)NCCCc1ccccc1,–,–,1.1,–,–
CC(=O)N1c2ccccc2C(=O)NCC1C(=O)NC(C)(C)C (centres undefined),–,–,–,·,–
Cc1noc(C)c1S(=O)(=O)N1CCN(S(=O)(=O)c2ccccc2C#N)CC1,–,–,–,7.8,–
Cc1ccc(NC2c3ccccc3C(=O)N2c2cccnc2)cc1 (centres undefined),–,–,–,5.5,–
O=S1(=O)c2c(cccc2N2CCC[C@@H]2CO)O[C@H]2CCN1C2,–,–,–,·,–
CC(C)n1nnnc1C1c2ccccc2C(=O)N1CCOc1ccccc1 (centres undefined),–,12.5,–,·,–
Nc1nc2c(C(=O)N3CCOCC3)nnn2c2ccccc12,–,–,–,6.2,–
COc1cc2c(c(OC)c1OC)-c1ccc(NCc3ccccc3)c(=O)cc1C(NC(C)=O)CC2 (centres undefined),4.0,–,–,–,–
COc1ccc(CN2CCC(CNC(=O)NC3CCCC3)CC2)cc1,–,–,–,·,–
C=C(C)[C@@H]1CC2=C(OC)C(CC=C(C)C)(CC=C(C)C)C(=O)C(C(=O)c3ccccc3)=C2O1,–,–,–,·,–
CCCCn1c(O)c(/C=C2\C=Nc3ccccc32)c(=O)[nH]c1=O,–,–,–,–,6.0
COC(=O)[C@]12C[C@H](CC(=O)NCc3cccc(C(F)(F)F)c3)C(=O)N(Cc3ccc(Cl)cc3Cl)C1=C[C@H](C(C)C)O[C@@H]2C1CC1,–,–,–,·,–
O=C1C[C@@H](O)[C@H](O)c2cccc(O)c21,–,–,–,·,–
O=C(NC1=NCCS1)c1ccccc1F,–,–,–,·,–
CCOC(=O)N1CCN(C(=O)c2cc(COc3ccc(OC)cc3Cl)on2)CC1,–,–,–,–,–
COC(=O)[C@@]12CCCCC3=C1N(CCC3)C(=O)[C@H]2CC(=O)NCc1cccs1,–,–,–,·,–
COc1ccc(OC)c(S(=O)(=O)N(CC(=O)NC2CCC(C)CC2)c2cc(C)cc(C)c2)c1 (centres undefined),–,–,–,·,–
CCN(CC)c1ccc2cc(C(C)=O)c(=O)oc2c1,–,–,–,–,–
SMILES,DAX1 inh-1,hgDAF12 agonist,ssDAF12 agonist,DAX1 inh-2,hcDAF-12 act
COCCCNC(=O)C[C@H]1C[C@@]2(C(=O)OC)C(=C[C@H](COCc3ccccc3)O[C@@H]2C)N(Cc2cccc3ccccc23)C1=O,–,–,–,·,–
O=C(CCCN1C(=O)/C(=C\c2cccs2)SC1=S)Nc1ccc(C(=O)O)cc1,–,–,–,–,–
Cc1ccc(S(=O)(=O)NCc2csc(C)n2)cc1,–,–,–,–,–
O=C(O)c1cc(=O)[nH]c2c(Cl)cccc12,–,–,–,–,5.8
COc1ccc(CNS(=O)(=O)c2cc(Br)ccc2Br)c(OC)c1,–,–,–,·,–
COc1ccc(Cn2c(C)cc(O)cc2=O)cc1,–,–,–,·,–
CCc1cc2c(=O)c(-c3ccc4c(c3)OCCO4)coc2cc1OC(=O)c1ccco1,–,11,–,–,–
CC(C)c1cc(C(C)C)c(S(=O)(=O)N2CCCC(C(=O)N3CCN(Cc4ccccc4)CC3)C2)c(C(C)C)c1 (centres undefined),–,–,–,·,–
CC(C)NC(=O)OC[C@H]1O[C@H](C#Cc2ccc(C(C)(C)C)cc2)C=C[C@H]1O,–,–,–,·,–
CC(=O)c1ccc(Nc2cc(C)nc3ccccc23)cc1,–,–,–,–,–
CCc1noc(C)c1C(=O)Nc1nc2ccc(F)cc2s1,3.9,–,–,–,–
C[C@H]1[C@@H](OC(=O)NC2CCC2)CC[C@@]23CCCN2C(=O)CCC[C@@H]13,·,–,–,·,–
